Measured values published in PubChem BioAssay (EPA / NIEHS).
Records with an inconclusive call do not appear. Activity calls are given as the source filed them. The calls were made as follows, unless noted: active = hit-call score of the fitted dose curve at least 0.9, where 1 is the maximum; inactive = score below 0.9.

Test system: Brachyury (BRA) Protein Expression, TBXT (gene 6862)
Experiment: CCTE_Deisenroth_DEVTOX-GLR_Endo_BRA: CCTE's DevTox GLR-Endo Assay Evaluation of Brachyury (BRA) Protein Expression, Deisenroth Lab (AID 2284417)
Outline: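 RUES2-GLR pluripotent cells differentiated 48 h with two chemical exposures 24 h apart, 10-point range 1 nM - 200 uM. Percentage of BRA+ cells per total count by high-content imaging, minus 0.2% DMSO control.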

SMILES	AC50	outcome
CCCCOC(=O)c1ccc(O)cc1	66.5 µM (active)	
CO[C@H]1/C=C/O[C@@]2(C)Oc3c(C)c(O)c4c(O)c(c(/C=N/N5CCN(C)CC5)c(O)c4c3C2=O)NC(=O)/C(C)=C\C=C\[C@H](C)[C@H](O)[C@@H](C)[C@@H](O)[C@@H](C)[C@H](OC(C)=O)[C@@H]1C	88.8 µM (active)	
OCCO		inactive
CC/C(=C(/CC)c1ccc(O)cc1)c1ccc(O)cc1	0.891 µM (active)	

Test system: not listed separately
Experiment: CCTE_Deisenroth_DEVTOX-GLR_Endo_CellCount: Viability Assessment in CCTE's DevTox GLR-Endo Assay, Deisenroth Lab (AID 2284420)
Experimental: CCTE_Deisenroth_DEVTOX-GLR_Endo assay is a cell-based, multiplex-readout assay that uses RUES2-GLR, a human pluripotent cell line, with measurements taken at 48 hours after chemical dosing in a 384-well microplateCCTE_Deisenroth_DEVTOX-GLR_Endo_CellCount is 1 of 4 assay components calculated from the CCTE_Deisenroth_DEVTOX-GLR_Endo assay and it measures cell count. Using fluorescent nuclear staining, loss-of-signal activity can be used to understand changes in cell viability with fluorescent microscopy. It is designed to make measurements of nuclei counts as a surrogate for cell number, as detected with optical fluorescence microscopy by Perkin Elmer Harmony nuclei detection algorithm. To generalize the intended target to other relatable targets, this assay component is annotated to the cell cycle intended target family, where the subfamily is cytotoxicity.Data from the assay component CCTE_Deisenroth_DEVTOX-GLR_Endo_CellCount was analyzed as 1 assay endpoint. The endpoint the percent change in cell count relative to the 0.2% DMSO control in the CCTE_Deisenroth_DEVTOX-GLR_Endo assay. Furthermore, this assay endpoint can be referred to as a primary readout, because this assay has produced multiple assay endpoints where this one serves as a measure of cytotoxicity.
(§1) All assay protocols are aligned to the DevTox GLR-Endo assay workflow. Cells are seeded into 384-well microplates for 24 hours prior to initiating differentiation in defined media for a total duration of 48 hours. A total of two chemical exposures are administered in 24-hour intervals during the 48-hour differentiation period. At the assay termination point, cells are fixed and stained with a fluorescent dye demarcating the nucleus. High-content imaging is used to acquire brightfield and fluorescent channel images across 5 fields per well. Cell identification and mean biomarker fluorescence intensities are calculated with image analysis software to determine the total cell counts for viability assessment and the biomarker expression frequency for each lineage-dependent assay. A typical experimental design tests a 10-point concentration series (1 nM - 200 uM) for 28 compounds in single technical replicate. Assay plate controls include non-differentiated pluripotent cells (baseline control), lineage-specific differentiated cells (differentiation control), and DMSO solvent exposed differentiated cells (solvent control). Experiments typically comprise a minimum of four experimental replicates (n=4).

SMILES	AC50	outcome
CCCCOC(=O)c1ccc(O)cc1	37.9 µM (active)	
CO[C@H]1/C=C/O[C@@]2(C)Oc3c(C)c(O)c4c(O)c(c(/C=N/N5CCN(C)CC5)c(O)c4c3C2=O)NC(=O)/C(C)=C\C=C\[C@H](C)[C@H](O)[C@@H](C)[C@@H](O)[C@@H](C)[C@H](OC(C)=O)[C@@H]1C	41.5 µM (active)	
OCCO		inactive
CC/C(=C(/CC)c1ccc(O)cc1)c1ccc(O)cc1	1.58 µM (active)	

Test system: SRY-box transcription factor 17 (SOX17) Protein Expression, Deisenroth Lab, SOX17 (gene 64321)
Experiment: CCTE_Deisenroth_DEVTOX-GLR_Pluri_SOX17: CCTE's DevTox GLR-Pluri Assay Evaluation of SRY-box transcription factor 17 (SOX17) Protein Expression, Deisenroth Lab (AID 2284427; active = hit-call score of the fitted dose curve at least 0.9, where 1 is the maximum)
Experimental: CCTE_Deisenroth_DEVTOX-GLR_Pluri assay is a cell-based, multiplex-readout assay that uses RUES2-GLR, a human pluripotent cell line, with measurements taken at 48 hours after chemical dosing in a 384-well microplateCCTE_Deisenroth_DEVTOX-GLR_Pluri_SOX17 is 1 of 4 assay components calculated from the CCTE_Deisenroth_DEVTOX-GLR_Pluri assay and it measures an the percentage of cells in an endoderm state. Using a type of inducible fluorescent protein reporter, gain-of-signal activity can be used to understand changes in gene expression with fluorescent microscopy. The percentage of SOX17+ cells are determined by calculating the number of SOX17+ cells divided by the cell count. To generalize the intended target to other relatable targets, this assay component is annotated to the transcription factor intended target family, where the subfamily is SRY-related HMG-box.Data from the assay component CCTE_Deisenroth_DEVTOX-GLR_Pluri_SOX17 was analyzed as 1 assay endpoint. The endpoint is the percent SOX17+ cell population minus the 0.2% DMSO control in the CCTE_Deisenroth_DEVTOX-GLR_Pluri assay. This assay endpoint can be referred to as a secondary readout since this assay has produced multiple assay endpoints where this one serves as a measure of endoderm differentiation.
as §1, with “A typical experimental design tests a 10-point concentration series (1 nM - 200 uM) for 28 compounds in single technical replicate. Assay plate controls include non-differentiated pluripotent cells (baseline control), lineage-specific differentiated cells (differentiation control), and DMSO solvent exposed differentiated cells (solvent control). Experiments typically comprise a minimum of four experimental replicates (n=4).” left out

SMILES	AC50
CCCCOC(=O)c1ccc(O)cc1	51.6 µM (active)
CO[C@H]1/C=C/O[C@@]2(C)Oc3c(C)c(O)c4c(O)c(c(/C=N/N5CCN(C)CC5)c(O)c4c3C2=O)NC(=O)/C(C)=C\C=C\[C@H](C)[C@H](O)[C@@H](C)[C@@H](O)[C@@H](C)[C@H](OC(C)=O)[C@@H]1C	137 µM (active)
CC/C(=C(/CC)c1ccc(O)cc1)c1ccc(O)cc1	1.83 µM (active)

Test system: SRY-box transcription factor 2 (SOX2) Protein Expression, Deisenroth Lab, SOX2 (gene 6657)
Experiment: CCTE_Deisenroth_DEVTOX-GLR_Pluri_SOX2: CCTE's DevTox GLR-Pluri Assay Evaluation of SRY-box transcription factor 2 (SOX2) Protein Expression, Deisenroth Lab (AID 2284428)
Outline: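 Percent SOX2+ RUES2-GLR cells, determined by fluorescence microscopy after 48 h and two 24-h-interval chemical exposures spanning 1 nM–200 uM, served as the endpoint. Values are expressed relative to 0.2% DMSO; total cell counts assessed viability.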

SMILES	AC50	outcome
CCCCOC(=O)c1ccc(O)cc1	21.6 µM (active)	
CO[C@H]1/C=C/O[C@@]2(C)Oc3c(C)c(O)c4c(O)c(c(/C=N/N5CCN(C)CC5)c(O)c4c3C2=O)NC(=O)/C(C)=C\C=C\[C@H](C)[C@H](O)[C@@H](C)[C@@H](O)[C@@H](C)[C@H](OC(C)=O)[C@@H]1C		inactive
OCCO		inactive
CC/C(=C(/CC)c1ccc(O)cc1)c1ccc(O)cc1	7.85 µM (active)	

Test system: Brachyury (BRA) Protein Expression, Deisenroth Lab, TBXT (gene 6862)
Experiment: CCTE_Deisenroth_DEVTOX-GLR_Pluri_BRA: CCTE's DevTox GLR-Pluri Assay Evaluation of Brachyury (BRA) Protein Expression, Deisenroth Lab (AID 2284429; active = hit-call score of the fitted dose curve at least 0.9, where 1 is the maximum)
Outline: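 Mesoderm readout after 48 h differentiation of human RUES2-GLR cells, dosed twice (24-h intervals) at 1 nM - 200 uM. BRA+ frequency from fluorescence imaging of fixed, nuclear-stained cells, DMSO-corrected.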

SMILES	AC50	outcome
CCCCOC(=O)c1ccc(O)cc1	89.2 µM (active)	
CO[C@H]1/C=C/O[C@@]2(C)Oc3c(C)c(O)c4c(O)c(c(/C=N/N5CCN(C)CC5)c(O)c4c3C2=O)NC(=O)/C(C)=C\C=C\[C@H](C)[C@H](O)[C@@H](C)[C@@H](O)[C@@H](C)[C@H](OC(C)=O)[C@@H]1C	59.9 µM (active)	
OCCO		inactive
CC/C(=C(/CC)c1ccc(O)cc1)c1ccc(O)cc1	1.9 µM (active)	
